This is an account of results in PubChem BioAssay.

SMILES strings stand for the structures. The source made the active and inactive calls.

The subject of assay [1] is Human papillomavirus type 1a protein E7 (residues 44-93). Put plainly: HPV1a E7 fragment binders on microarrays, primary screen, biochemical, small-molecule microarray, residues 44-93, 635 nm fluorescence (AID 1108).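 Note: E7 fragment applied at 1 µg/mL in TBST for 1 h at 4 C; score combines spot fluorescence with its signal to noise ratio.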 The note with it: small-molecule microarray binding, fluorescence 635 nm; higher = more signal.
Assay [2] in a line: modulators of HCV replicon luciferase signal, primary screen, HCV replication inhibitor project, Huh7 cells, luciferase reporter (AID 1109).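 Note: huh7 hepatoma cells harbouring a luciferase neomycin HCV replicon reporter; luciferase luminescence as measure of HCV replicon replication; test concentration not given here.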 The conditions noted are these: 48 h, higher = more signal. Background: Replicon systems follow genome replication, usually without infectious particles.
Assay [3] addresses Left-right determination factor 2 (Homo sapiens) (UniProt O00292). Put plainly: LEFTY2 binders on small-molecule microarrays, primary screen, biochemical, small-molecule microarray, 635 nm fluorescence scan (AID 1110). The note with it: LEFTY2 binding, higher = more signal.
The target in assay [4] is Calmodulin-1 (Homo sapiens) (UniProt P0DP23). Nature of the assay: CALM1 binders on microarrays, EGTA buffer, profiling panel, biochemical, small-molecule microarray, Cy5-labelled CALM1 (AID 1111).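 Note: labelled calmodulin applied in Tris saline Tween buffer holding calcium plus EGTA and DTT.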 The conditions noted are these: Cy5-CALM1 binding fluorescence, higher = more signal.
The target is the same in assay [5]. Nature of the assay: calcium-bound CALM1 binders on microarrays, profiling panel, artefact control for SMM control-protein annotation, biochemical, small-molecule microarray, Cy5-labelled CALM1, plus calcium (AID 1112).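 Note: score merges spot fluorescence with signal to noise from triplicate slides.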 The note with it: Cy5-CALM1 binding fluorescence, higher = more signal.
A short description of assay [6]: small-molecule microarray binders of probe aWnt5a, primary screen, biochemical, biotinylated probe, 635/667 nm fluorescence (AID 1113).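 Note: score merges 667 nm fluorescence intensity with signal-to-noise per printed feature.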 The conditions noted are these: higher = more signal.
Assay [7] can be described thus: small-molecule microarray binders of probe aShh, primary screen, biochemical, biotinylated probe, 635/667 nm fluorescence (AID 1114).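 Note: probe is biotin-labelled aShh protein from a stem cell growth factor screen; measures binding of labelled protein to compounds printed on the slide; score merges feature fluorescence at 667 nm with signal-to-noise.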 The note with it: higher = more signal.
Assay [8] in a line: small-molecule microarray binders of probe aNog, primary screen, biochemical, biotinylated probe, 635/667 nm fluorescence (AID 1115).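 Note: probe is biotinylated aNog protein used at 0.15 µg/mL for 1 h at 4 C; z-score combines 667 nm fluorescence of each spot with its signal to noise.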 The note with it: higher = more signal.
For assay [9], the target named is Torsin-1A-interacting protein 1 (Homo sapiens) (UniProt Q5JTV8). Nature of the assay: LAP1 binders from COS7 cell lysate, primary screen, small-molecule microarray, 635/667 nm fluorescence (AID 1116). The conditions noted are these: COS7-hLAP1 lysate binding, 635 nm fluorescence, higher = more signal.
Assay [10] addresses Alpha-bungarotoxin (Bungarus multicinctus) (UniProt P60615). Nature of the assay: alpha-bungarotoxin binders on microarray, profiling panel, artefact control for SMM control protein annotation, biochemical, small-molecule microarray, Alexa647 label, 635/667 nm fluorescence (AID 1117). The note with it: alpha-BTX-A647 binding fluorescence, higher = more signal.
For the next assay, the target named is Albumin (Bos taurus) (UniProt P02769). Nature of the assay: bovine serum albumin binders on microarray, profiling panel, artefact control for SMM control protein annotation, biochemical, small-molecule microarray, Alexa647 label, 635/667 nm fluorescence (AID 1118).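 Note: score merges 667 nm emission intensity and signal-to-noise per printed compound spot.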 The note with it: BSA-A647 binding, fluorescence 635 nm, higher = more signal.
A short description of assay [11]: small-molecule microarray binders of probe aXIP, primary screen, biochemical, NeuroSMM set, 635/667 nm fluorescence (AID 1119).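 Note: probe is the protein aXip251-270 applied at 1 µg/mL to compound-printed slides; binding of probe to printed compounds measured as 667 nm fluorescence plus signal to noise.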 The note with it: higher = more signal, called active from +8 up or from −8 down.
Assay [12] can be described thus: small-molecule binders of probe aNOTCH3, primary screen, biochemical, small-molecule microarray, 635/667 nm fluorescence (AID 1120).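 Note: probe is a biotin-tagged antibody raised against NOTCH3 rather than NOTCH3 protein; score merges spot fluorescence near 667 nm with spot signal to noise.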 The note with it: higher = more signal.
Assay [13] is described as follows: small-molecule binders of probe aNOTCH2, primary screen, biochemical, small-molecule microarray, 635/667 nm fluorescence (AID 1121).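 Note: score merges feature fluorescence read at 667 nm with its signal to noise.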 The note with it: higher = more signal.
Assay [14] deals with Carbonic anhydrase 2 (Homo sapiens) (UniProt P00918). Put plainly: CAII small-molecule binders, profiling panel, biochemical, small-molecule microarray, Alexa647-labelled CAII (AID 1122). The conditions noted are these: CAII-A647 binding fluorescence, higher = more signal.
Assay [15] in a line: COS7 lysate on small-molecule microarray, probe aHis, 635 nm (AID 1123).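 Note: z-score combines 667nm fluorescence intensity with signal-to-noise per printed compound spot.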 The note with it: COS7 cell lysate, fluorescence, higher = more signal.
The nature of assay [16]: compound binding in COS7 lysate, probe aLAP1, primary screen, cell lysate, small-molecule microarray (AID 1124).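 Note: lysate comes from COS7 cells expressing LAP1 and is applied at 0.3 µg/mL; score merges spot fluorescence near 667 nm with signal-to-noise over triplicate slides.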 The conditions noted are these: probe aLAP1, fluorescence, higher = more signal.
The test system of a further assay is Sam68 (KHDRBS1). Put plainly: Sam68 small-molecule binders, primary screen, biochemical, small-molecule microarray, 635 nm fluorescence (AID 1125).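 Note: score merges 667 nm channel intensity with signal to noise over triplicate slides.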 The conditions noted are these: small-molecule microarray binding, higher = more signal.
The test system of assay [17] is Chordin-like protein 2 (CHRDL2). Nature of the assay: CHRDL2 small-molecule binders, primary screen, biochemical, small-molecule microarray, 635 nm fluorescence (AID 1126).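 Note: printed compound slides probed with Chrdl2 protein at 4 µg/mL for 1 h at 4 C; score merges 667 nm emission intensity with signal to noise over three replicate slides.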 The note with it: small-molecule microarray binding, fluorescence 635 nm; higher = more signal.
In assay [18] the target is Concanavalin-A (Canavalia ensiformis) (UniProt P02866). Nature of the assay: ConA small-molecule binders, primary screen, artefact control for SMM control protein annotation, biochemical, small-molecule microarray, Alexa647 label, 635 nm (AID 1127).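 Note: z combines 667 nm emission intensity with signal-to-noise across three replicate slides.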 The note with it: ConA-A647 binding fluorescence, higher = more signal.
Concanavalin-A (Canavalia ensiformis), sequence (P02866 whole entry, looked up): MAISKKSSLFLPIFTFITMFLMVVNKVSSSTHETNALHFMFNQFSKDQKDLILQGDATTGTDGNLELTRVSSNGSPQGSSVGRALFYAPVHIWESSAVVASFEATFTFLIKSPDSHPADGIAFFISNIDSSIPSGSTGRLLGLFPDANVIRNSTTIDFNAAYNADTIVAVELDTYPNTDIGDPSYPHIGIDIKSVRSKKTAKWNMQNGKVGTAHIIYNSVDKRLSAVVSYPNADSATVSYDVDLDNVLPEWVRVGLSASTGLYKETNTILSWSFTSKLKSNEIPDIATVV

Left-right determination factor 2 (Homo sapiens), sequence (O00292 whole entry, looked up): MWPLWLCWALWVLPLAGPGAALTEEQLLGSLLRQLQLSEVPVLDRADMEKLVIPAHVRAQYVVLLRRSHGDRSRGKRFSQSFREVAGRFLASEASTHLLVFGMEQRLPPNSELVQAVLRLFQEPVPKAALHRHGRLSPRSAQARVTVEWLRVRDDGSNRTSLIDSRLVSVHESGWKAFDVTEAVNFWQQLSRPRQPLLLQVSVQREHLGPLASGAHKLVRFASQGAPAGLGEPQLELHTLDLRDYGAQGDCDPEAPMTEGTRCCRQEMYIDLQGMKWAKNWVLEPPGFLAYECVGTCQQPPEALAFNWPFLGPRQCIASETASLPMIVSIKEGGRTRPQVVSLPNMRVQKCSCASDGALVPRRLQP
Alpha-bungarotoxin (Bungarus multicinctus), sequence (P60615 whole entry, looked up): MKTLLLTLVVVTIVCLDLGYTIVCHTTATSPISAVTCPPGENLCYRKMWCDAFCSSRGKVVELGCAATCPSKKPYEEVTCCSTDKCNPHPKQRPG
Torsin-1A-interacting protein 1 (Homo sapiens), sequence (Q5JTV8 whole entry, looked up): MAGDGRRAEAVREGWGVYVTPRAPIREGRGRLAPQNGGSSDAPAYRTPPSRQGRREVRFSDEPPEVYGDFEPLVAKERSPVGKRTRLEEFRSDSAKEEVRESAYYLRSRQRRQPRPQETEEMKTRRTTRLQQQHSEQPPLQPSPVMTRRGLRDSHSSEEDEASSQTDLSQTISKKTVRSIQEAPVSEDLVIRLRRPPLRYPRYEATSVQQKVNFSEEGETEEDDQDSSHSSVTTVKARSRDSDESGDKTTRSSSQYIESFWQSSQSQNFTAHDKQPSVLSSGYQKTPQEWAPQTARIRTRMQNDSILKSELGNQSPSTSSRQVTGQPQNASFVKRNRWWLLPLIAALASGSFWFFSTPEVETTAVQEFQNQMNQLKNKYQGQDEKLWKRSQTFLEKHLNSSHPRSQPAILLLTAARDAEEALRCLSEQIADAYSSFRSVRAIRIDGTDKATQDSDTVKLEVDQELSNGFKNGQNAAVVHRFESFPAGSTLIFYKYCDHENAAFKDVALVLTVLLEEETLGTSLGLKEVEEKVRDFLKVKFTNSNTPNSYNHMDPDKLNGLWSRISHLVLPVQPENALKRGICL
Albumin (Bos taurus), sequence (P02769 whole entry, looked up): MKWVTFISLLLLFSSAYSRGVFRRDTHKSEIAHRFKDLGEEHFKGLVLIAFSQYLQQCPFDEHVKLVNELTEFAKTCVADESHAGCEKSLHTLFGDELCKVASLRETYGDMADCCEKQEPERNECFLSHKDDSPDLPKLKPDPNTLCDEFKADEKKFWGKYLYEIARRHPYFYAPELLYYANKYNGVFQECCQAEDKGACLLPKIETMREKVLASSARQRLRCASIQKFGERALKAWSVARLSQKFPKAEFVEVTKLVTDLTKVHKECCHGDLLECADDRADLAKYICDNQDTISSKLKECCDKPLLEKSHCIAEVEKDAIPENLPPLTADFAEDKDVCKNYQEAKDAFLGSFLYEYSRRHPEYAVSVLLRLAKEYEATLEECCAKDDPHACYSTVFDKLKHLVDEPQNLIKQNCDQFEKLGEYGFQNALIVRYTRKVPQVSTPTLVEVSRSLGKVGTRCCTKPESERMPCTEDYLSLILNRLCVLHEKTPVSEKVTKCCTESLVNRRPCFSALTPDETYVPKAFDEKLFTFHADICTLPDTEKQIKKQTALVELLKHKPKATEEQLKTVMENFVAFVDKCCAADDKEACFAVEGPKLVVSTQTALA

In the case of `Cc1ccc(N2C(=O)c3ccccc3[C@@H](C(=O)NC(C)C)[C@@H]2c2ccc(CO)cc2)nc1`, the composite z-score in assay [1] is -0.191; in [3] it was 0.0413; in assay [4] it was -0.973; in [5], -0.754; in assay [6], 0.0101; in assay [7], -0.291. Moreover, the composite z-score was -0.493 in assay [8]; 2.09 in [9]; -0.719 in assay [10]; -0.106 with Albumin (Bos taurus); -0.272 in assay [12]; -0.152 in assay [13]. Moreover, the composite z-score was 0.743 in [14]; 0.971 in [15]; 0.618 in assay [16]; -0.721 with Sam68 (KHDRBS1); -0.0432 in assay [17]; -0.0441 in [18]. This compound returned a z-score in assay [2] of -0.301. Also, in assay [11], the composite Z-score is -0.0969 (inactive).
On to `C[N+](C)(C)CCCC[C@@H]1NC(=O)[C@H]2C[C@@H](C(=O)O)[C@@H](c3cccc(OCCO)c3)N2C1=O`, for which the composite z-score in assay [1] amounted to 1.47; in assay [3], 0.968; in assay [4] it was 2.16; in [5], 0.618; in [6], 1.18; in assay [7], 2.34. Also, the composite z-score in [8] is 2.84; in assay [9], 3.37; in assay [10], 3.77; with Albumin (Bos taurus) it was 0.969; in assay [12], 1.14; in [13], 0.402. Further, the composite z-score was determined as 0.758 in assay [14]; 3.12 in [15]; 1.07 in assay [16]; 1.31 in the assay with Sam68 (KHDRBS1); 1.17 in assay [17]; 1.22 in assay [18]. Moreover, in assay [2], the z-score is -0.774. In addition, in [11], the composite Z-score is 3.73 (inactive).
As to `COc1ccc(C(=O)Nc2cccc(CN3C(=O)[C@@]4(O[C@@H](CC(=O)N5Cc6ccccc6C[C@H]5CO)[C@H]([Si](C)(C)c5ccc(OC)cc5)[C@H]4C)c4ccccc43)c2)cc1`, the composite z-score in assay [1] was -0.296; in assay [3] it was 0.904; in assay [4], -0.0023; in [5], -0.68; in [6] it was -0.0643; in assay [7] it was 0.353. The composite z-score in [8] was 0.118; in [9], 0.965; in assay [10], 1.27; with Albumin (Bos taurus), -1.04; in assay [12], 0.127; in [13], -0.14. For the same compound, the composite z-score is 0.576 in assay [14]; 1.15 in [15]; -0.0148 in [16]; 1.04 in the assay on Sam68 (KHDRBS1); 1.38 in [17]; 1.08 in assay [18]. The compound further displayed a z-score in [2] of -3.74. Also, the composite Z-score in [11] is 0.008 (inactive).
For the compound `COCCCNC(=O)[C@@]1(Sc2ccc(C)cc2)CC(=O)N(Cc2ccccc2)[C@@H]1c1ccc(CO)cc1`, the composite z-score in assay [1] was 0.0655; in assay [3], -0.993; in assay [4] it was -0.488; in [5], -0.58; in [6], -0.0221; in assay [7] it was -0.0324. Also, the composite z-score in assay [8] is 0.336; in assay [9], -0.36; in assay [10] it was -0.941; with Albumin (Bos taurus) it was 0.146; in assay [12], -0.689; in [13], -0.134. Also, the composite z-score in [14] was 0.534; in assay [15], 2.54; in assay [16], 0.378; in the assay with Sam68 (KHDRBS1), 0.0145; in [17], -0.21; in assay [18] it was -0.668. In assay [2], this compound registered a z-score of -1.29. In addition, the composite Z-score in [11] is 0.201 (inactive).
With `CCCC[C@H]1C[C@@H]1[C@@H]1N(P(=O)(c2ccccc2)c2ccccc2)[C@](CO)(c2ccccc2)CC12CC2`, the composite z-score in assay [1] is 0.992; in assay [3], -1.58; in [4], 1.85; in assay [5], 1.08; in assay [6], 0.188; in [7], 0.562. Besides, the composite z-score is 1.75 in assay [8]; 0.0187 in assay [9]; -0.0785 in assay [10]; 0.914 with Albumin (Bos taurus); 0.112 in [12]; 0.281 in assay [13]. Besides, the composite z-score in assay [14] is 0.285; in assay [15], 2.17; in assay [16], -0.384; in the assay on Sam68 (KHDRBS1), 0.255; in assay [17], -1.39; in assay [18], 0.558. The compound further returned a z-score in assay [2] of -2.4. Besides, the composite Z-score in assay [11] is -0.0435 (inactive).
On to `CCN(CC)c1ccc(N2CC=CC34O[C@@H]5C=CCCOC(=O)C5[C@H]3C(=O)N(CCCO)[C@@H]4C2=O)cc1` (stereo not given in full), for which the composite z-score is -0.591 in assay [1]; 0.0606 in assay [3]; -0.409 in assay [4]; -0.977 in assay [5]; -0.176 in assay [6]; -0.294 in assay [7]. The composite z-score in [8] is -0.288; in assay [9] it was -0.273; in assay [10], -1.17; with Albumin (Bos taurus), -0.87; in assay [12], -0.0387; in assay [13] it was -0.102. Further, the composite z-score in [14] was -0.177; in assay [15], -0.291; in [16], -0.332; with Sam68 (KHDRBS1), -0.876; in assay [17], -0.218; in assay [18] it was -2.31. The compound further returned a z-score in assay [2] of 0.0997. Besides, the composite Z-score in assay [11] is -0.0662 (inactive).
Take `O=C1OCCC=C[C@H]2OC34C=CCN(CCN5CCOCC5)C(=O)[C@H]3N(CCO)C(=O)[C@@H]4C12` (stereo not given in full): the composite z-score in assay [1] was -1.74; in assay [3] it was 0.601; in assay [4], -1.72; in [5], -1.21; in assay [6], -0.181; in assay [7], -0.338. The composite z-score is -0.467 in assay [8]; 0.0029 in assay [9]; -1.01 in [10]; -0.188 in the assay with Albumin (Bos taurus); 0.16 in assay [12]; -0.202 in assay [13]. In addition, the composite z-score is 0.72 in assay [14]; -0.219 in assay [15]; -0.193 in [16]; -1.08 with Sam68 (KHDRBS1); 0.112 in assay [17]; -0.916 in assay [18]. The compound also came in with a z-score in assay [2] of 0.18. Besides, the composite Z-score in assay [11] was -0.7 (inactive).
